Source: article PMC4552634, “A New Set of Chemical Starting Points with Plasmodium falciparum Transmission-Blocking Potential for Antimalarial Drug Discovery” (PLoS ONE, 2015)
The campaign covered roughly 13,000 compounds. About 3,200 (25%) showed an effect of 50% or more. The list shows a part of the results.

These compounds were tested on P. falciparum stage V gametocytes. Conditions: 48 h, 5 µM; inhibitor.
Design: BacTiter-Glo ATP luminescence viability of purified stage V gametocytes in 384-well plates, per cent inhibition versus DMSO

Structure (SMILES)	% Inhibition [%]
O=C(/C=C/c1ccc(Cl)c(Cl)c1)NCCCCCN1CCCC(CNC(=O)/C=C/c2ccccc2)C1 (stereo not drawn) [TCMDC-139582]	30.13
CCn1cc(CN2CCCC(C(=O)Nc3ccc(-c4nc5ccccc5[nH]4)cc3)C2)c(C)n1 (stereo not drawn) [TCMDC-124673]	-63.8
CC(=O)c1cccc(NC(=O)C2c3ccccc3C(=O)N(CC(C)C)C2c2cccs2)c1 (centres unmarked) [TCMDC-124756]	54.72
O=C(Nc1cccc(C(F)(F)F)c1)c1ccc(S(=O)(=O)NCC2CCN(CC3CCCCC3)CC2)cc1 [TCMDC-132776]	87.8
Cc1cc(-c2ccc(CNCCc3cccs3)cc2)ccc1S(=O)(=O)NCc1ccccc1 [TCMDC-132473]	18.33
Cc1cccc(CNc2nc(C)cc(N[C@@H](Cc3ccccc3)C(=O)NCCOc3ccccc3)n2)c1 [TCMDC-134888]	18.91
O=C(NC1CCN(Cc2ccccc2)CC1)c1ccc(-c2nc3cc4ccccc4cc3[nH]2)s1 [TCMDC-140122]	18.76
OC1CCCN(Cc2ccc(-c3ccc(-c4nc5ccc(F)cc5[nH]4)s3)cc2)C1 (centres unmarked) [TCMDC-133821]	-16.69
Fc1ccc(-c2cc3ncnc(N4CCN(CCN5CCCC5)CC4)c3s2)cc1 [TCMDC-125053]	6.032
CC[C@H](C)[C@@H](C(=O)N1CCOCC1)N1CC[C@H](NS(=O)(=O)CC(C)(C)c2ccc(Cl)cc2)C1=O [TCMDC-138910]	-4.326
COc1ccc2nccc([C@@H](O)CN3CCC(NC(=O)c4cccc(C(=O)c5ccccc5)c4)CC3)c2c1 [TCMDC-141283]	-43.58
Cc1ccc(Cn2c(N3CCC(C(=O)NCc4ccccn4)CC3)nc3ccccc32)cc1 [TCMDC-125442]	35.66
Cc1nc(-c2ccc(-c3ccc(C(=O)Nc4ccc5c(c4)C4(CCNCC4)CO5)cc3)c(C)c2)no1 [TCMDC-138993]	45.43
CS(=O)(=O)c1ccc(CNCc2ccc(-c3ccc(-c4nc5cc(C(F)(F)F)ccc5[nH]4)cc3)cc2)cc1.O=C(O)C(F)(F)F [TCMDC-132901]	-22.07
CCNc1cc(C)nc(Nc2ccc(C)cc2)n1 [TCMDC-134007]	5.581
Cc1cc(-c2ccc(S(=O)(=O)Nc3cc4c(cc3OC(C)C)CCN(C)CC4)cc2)ccc1Cl [TCMDC-141488]	42.37
Cn1cnc2c(Nc3ccncc3)nc(-c3ccc(OC(F)(F)F)cc3)nc21 [TCMDC-141276]	-18.84
COc1ccc(NC(=O)CCNc2cc(C)nc(NCCc3ccc(F)cc3)n2)cc1 [TCMDC-134864]	55.47
CN(C)Cc1c(O)ccc2[nH]c(-c3ccc(OC(F)(F)F)cc3)nc12 [TCMDC-136529]	-83.05
O=C(NCCCCN1CCN(c2cccc3c2CCCC3)CC1)c1ccc(NC(=O)c2ccc(Cl)cc2)cc1 [TCMDC-138513]	-3.326
COc1cc(NC(=O)/C=C/c2cc(F)cc(F)c2F)cc(OCCN2CCCCC2)c1 [TCMDC-140932]	-50.87

Structure (SMILES)	% Inhibition [%]
Cc1cc(C2CCN(CCCCNC(=O)c3ccc(NC(=O)c4ccc(Cl)cc4)cc3)CC2)c(C)cc1OC(C)C [TCMDC-138309]	96.15
O=S(=O)(NCCN1CCCC1)c1ccc(-c2cccc(CNCc3ccsc3)c2)s1 [TCMDC-132274]	102.4
COc1ccc2nc(-c3cccc(C)n3)nc(Nc3ccncc3)c2c1 [TCMDC-134670]	106.1
CN1C(C)(C)CC(NC(=O)c2ccc(-c3nc4cc(Cl)c(Cl)cc4[nH]3)cc2)CC1(C)C [TCMDC-139250]	28.21
NC1CCN(Cc2ccc(-c3cccc(-c4nc5ccccc5[nH]4)c3)cc2)C1 (centres unmarked) [TCMDC-133879]	58.35
CCCCC(O)c1cc(O)c2c(c1)OC(C)(C)CC2C1=CCN(Cc2ccc3ccccc3c2)CC1 (centres unmarked) [TCMDC-131420]	-23.67
COc1cc2nc(C)nc(Nc3ccc(Cc4ccccc4)cc3)c2cc1OC [TCMDC-131941]	1.462
NC1=NC2(CCCC2)N(c2ccc(Cl)cc2)C(N)=N1 [TCMDC-137719]	0.5076
Nc1nc(N)c2c(ccc3c2cnn3S(=O)(=O)N2CCCC2)n1 [TCMDC-137852]	-71.91
O=C(CC1NC(=O)c2ccccc21)Nc1ccc(-c2cccc(-c3nc4ccc(C(F)(F)F)cc4[nH]3)c2)cc1 (centres unmarked) [TCMDC-137092]	-11.47
O=C(Nc1cccc(-c2ccc(-c3nc4cc(C(F)(F)F)ccc4[nH]3)s2)c1)c1ccncc1 [TCMDC-136960]	-10.77
COC(=O)c1cccc(NC(=O)NCCNc2ccnc(Nc3ccc(F)cc3)n2)c1 [TCMDC-133642]	41.44
COc1cc(C)cc(CN2CCC(Cc3ccccc3)CC2)c1O [TCMDC-124540]	-75.55
CCCNCc1ccc(-c2ccc(CN(CCOC)C(=O)/C=C/c3ccccc3C)cc2)nc1 [TCMDC-141546]	40.67
COc1cc(F)c2ncc(F)c(CCN3C[C@H](CNCc4ccc5c(n4)NC(=O)CS5)[C@H](O)C3)c2c1 [TCMDC-136333]	73.35
CCCCC1(c2ccc(F)cc2)NC(=O)N(CC(=O)c2cc(C)n(Cc3ccco3)c2C)C1=O (centres unmarked) [TCMDC-125119]	0.3946
Cc1cc(OCCCN2CCC(NC(=O)c3ccc(Br)cc3)C2)c2ccccc2n1 (centres unmarked) [TCMDC-136284]	3.225
O=C(Cc1cnc[nH]1)Nc1cccc(-c2ccc(-c3nc4ccc(F)cc4[nH]3)cc2)c1 [TCMDC-136946]	4.671
CN(C)c1cccc2c1nc(-c1ccco1)n2CCNCc1ccccc1 [TCMDC-133484]	72.16
Clc1ccc(-c2cnc3ccc(NCCc4cccnc4)nn23)cc1 [TCMDC-136680]	-25.41
